High-throughput results deposited in PubChem BioAssay by National Center for Advancing Translational Sciences (NCATS).
HEK293 viab: cell viability loss counter-screen; HEK-293-SNCA-luc viability, GF-AFC fluorescence, 24 h; Potency, µM (series often up to 57.1 µM), inactives show at the highest dose activity change, negative = cytotoxicity, actives largely listed as cytotoxic; 150,000 compounds, 0.12% hits; AID 1671193;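 further: potency means the concentration at half of the fitted maximal effect; 0% = DMSO-treated cells and -100% = medium-only wells without cells; nearly all actives have a fitted effect of over 30% in size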
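Cytotoxicity counterscreen: after 24 h compound treatment of genome-edited SNCA-luciferase HEK-293 cells, live-cell protease substrate GF-AFC read by fluorescence after 30 min; activity scaled between DMSO (0%) and medium-only (-100%), curves Hill-fitted.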
IP6K1 inh: blocks human inositol hexakisphosphate kinase 1; Q92551; IP6K1 kinase, ADP-Glo luminescence, 2 h; stronger effect = lower value; activity change, % (series mostly up to about 58 µM); 140,000 compounds, 0.81% hits; AID 1645851; in the data active means activity change below about -25%; further: on the % scale 0 is the no-effect control and ±100 the full control effect
Target sequence (Q92551 whole entry, looked up): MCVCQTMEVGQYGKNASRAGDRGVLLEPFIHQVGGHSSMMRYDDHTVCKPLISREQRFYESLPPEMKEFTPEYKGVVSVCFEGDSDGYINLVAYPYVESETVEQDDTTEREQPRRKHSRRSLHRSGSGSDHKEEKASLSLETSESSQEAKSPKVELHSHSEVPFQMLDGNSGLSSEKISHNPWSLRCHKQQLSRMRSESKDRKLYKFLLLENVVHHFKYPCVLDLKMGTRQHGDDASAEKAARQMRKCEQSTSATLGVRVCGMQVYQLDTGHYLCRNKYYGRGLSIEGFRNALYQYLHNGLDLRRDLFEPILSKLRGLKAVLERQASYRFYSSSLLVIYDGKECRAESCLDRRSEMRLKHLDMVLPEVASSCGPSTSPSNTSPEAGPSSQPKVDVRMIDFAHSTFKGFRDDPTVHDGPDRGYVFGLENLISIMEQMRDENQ
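ADP-Glo luminescence measures ADP made by human IP6K1 during a 2 h RT reaction with ATP/IP6 (mix at 1.3 mM/130 uM); top library doses 57.5 and 19.1 uM final.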
KDM5B inhibitor: inhibitors of human KDM5B histone demethylase. Q9UGL1. KDM5B demethylase, FDH-coupled NADH fluorescence (FDH is formaldehyde dehydrogenase). Potency, µM (series often up to 57.7 µM), usual class: inhibitors. 220,000 compounds, 2.6% hits; further: potency means the concentration at half of the fitted maximal effect; 0% is about no effect; nearly all actives have a fitted effect of over 70% in size
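qHTS format, multiple compound concentrations. Buffer 50 mM HEPES pH 7.5/0.01% Tween-20; 200 nM KDM5BΔAP final; 10 min compound preincubation; substrate-mix levels 12.5 µM peptide, 25 µM α-KG, 0.25 mM NAD⁺; 30 min RT; ΔRFU.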
SNCA expr inh: inhibitors of alpha-synuclein (SNCA) gene expression. HEK-293 SNCA-luciferase knock-in, luminescence, 24 h. Potency, µM (highest dose often 57.2 µM), for the others: at the top dose activity change, negative = inhibition, most hits filed as inhibitors. 140,000 compounds, 0.17% hits. AID 1671194;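 further: potency means the concentration at half of the fitted maximal effect; plate controls were DMSO cells for no effect and cell-free wells for full effect; nearly all actives have a fitted effect of over 45% in size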
* hit, by the source's call; i = inactive; ? = inconclusive; . = no result given; [ ] = remark or other dose. This is a sample that favours compounds with a hit; in the whole collection about 2.9% have one here. Unless noted, the call rests on the fitted dose curve; in most records, active means well fitted curve in the direction sought with a large enough effect; inconclusive means small, poorly fitted or top-dose-only effect, or another doubt; inactive means no such curve, though single readings can be large; an effect the other way counts as inactive or inconclusive.

SMILES	HEK293 viab	IP6K1 inh	KDM5B inhibitor	SNCA expr inh
CC(=O)NC1CCN(c2nccc(Nc3ccccc3Cl)n2)CC1	-2%[87.6 µM]	-9	.	-20%[87.6 µM]
CN(C)c1ncc2c(n1)C(C)(C(=O)Nc1ccccc1F)CCC2 (centres undefined)	3%[87.6 µM]	1	?	?
O=c1c2cc(-c3cccs3)nn2ccn1CC(O)c1ccc(F)cc1 (centres undefined)	8%	9	16µM*	31%
O=C(Cn1ccn2nc(-c3ccccc3)c(CO)c2c1=O)NCc1ccc2c(c1)OCO2	8%	7	32µM*	-10%
CC1(COc2ccc3[nH]ccc3c2)COc2ccc(C(=O)NC3CC3)cc2N1 (centres undefined)	11%[87.6 µM]	-14	32µM*	-21%[87.6 µM]
COCCCNC(=O)C(C)(C)Oc1nn(Cc2cccc(Cl)c2)c2ccccc12	?	0	?	32µM*
COc1ccccc1-c1cnc(Nc2ccccc2)c2c1CCO2	4%[87.6 µM]	-20	?	37%[87.6 µM]
O=C(O)CC[C@@H]1CN(c2cnccn2)CC[C@@H]1N1CCOCC1	-4%	1	?	10%
COC(=O)[C@@H]1Cc2ncn(Cc3ccc(Cl)cc3)c2CN1S(=O)(=O)c1ccc(OC)cc1	-26%	26	i	-30%
Cn1c2c(c3cc(F)ccc31)CN(C(=O)Nc1cccc(Cl)c1)CC2	-3%	-2	32µM*	0%
O=C(c1cccnc1)N1C[C@@H]2OCC(=O)N(Cc3ccccn3)[C@@H]2C1	4%[87.6 µM]	-5	i	-23%[87.6 µM]
O=C1NCc2ccccc2CC12CCCN2Cc1ccc(O)cc1O (centres undefined)	1%	-1	89µM*	-28%
COc1ccc2c(c1)C=C(CN1CCC(CO)(Cc3ccccc3Cl)CC1)CO2	-12%	14	?	?
COc1ccc(Nc2ccnc(N3CCC(C(=O)N4CCN(Cc5ccccc5)CC4)CC3)n2)cc1	-1%[12.5 µM]	-10	.	?
O=C(Cc1ccc(F)cc1)NCc1nnc2c(-c3nc(C4CC4)no3)cccn12	-8%	8	32µM*	?
CCOCCCNC(=O)N1CCC(Cc2nc(-c3ccncc3)n[nH]2)CC1	0%	-9	32µM*	-25%
Cc1cccc(CS(=O)(=O)c2ncc(Cl)c(C(=O)Nc3nnc(C(C)C)s3)n2)c1	?	8	i	?
COc1cccc(-c2nc(-c3c(C)noc3C)cc3c2cc(C)n3CCN(C)C)c1	-13%[87.6 µM]	-12	40µM*	21%[87.6 µM]
CN(C)C[C@@H]1CN(S(C)(=O)=O)C[C@H]1NC(=O)c1ccncc1	-3%	26	i	13%
COc1ccccc1NC(=O)CCc1ncc(-c2ccc(Cl)cc2)o1	.	.	i	.
COc1cc(-c2ccnc3nc(C4CCCCC4)nn23)cc(OC)c1OC	2%	14	25µM*	8%
CCOC(=O)CCNC(=O)N1CCc2c(nc(-c3ccccc3)[nH]c2=O)C1	5%	34	i	0%
C=C1CC[C@H]2[C@@](C)(CCC[C@@]2(C)C(=O)O)[C@@H]1CCC(C)CCO (some centres undefined)	2%	19	.	.
CCC(C(=O)NCc1nnc2c(-c3nc(C)no3)cccn12)c1ccccc1 (centres undefined)	0%	15	32µM*	-16%
Cc1ccc2c(n1)N(C)[C@H](CO)CCN(Cc1ccc(C#N)cc1)C2	-5%[87.6 µM]	-7	?	-16%[87.6 µM]
SMILES	HEK293 viab	IP6K1 inh	KDM5B inhibitor	SNCA expr inh
COc1ccccc1-c1nc(C(=O)NCc2cccs2)n2ccccc12	-6%	36	?	42%
Cc1cn2nc(C(=O)NC(C)CCc3ccccc3)cc2c(N2CCCC2)n1 (centres undefined)	8%	6	i	-14%
COc1ccccc1-n1cc(-c2ccnc(N3CC(n4cccn4)C3)n2)cn1	2%	19	32µM*	-12%
COc1ccc(C(=O)NCCn2ccn3nc(-c4ccc(F)cc4)cc3c2=O)cn1	-5%	0	25µM*	-15%
O=C(O)c1ccc(CN2C[C@@H](F)[C@@H](OCc3nc4ncccc4[nH]3)C2)cc1	3%[87.6 µM]	-4	i	-8%[87.6 µM]
CC(=O)Nc1cccc(-c2ncc3c(n2)OCCN(CC2CC2)C3=O)c1	-1%[87.6 µM]	3	32µM*	66%[87.6 µM]
O=C(NCc1ccco1)N1CCCC2(C1)Nc1cccnc1NC2=NCc1ccccc1 (centres undefined)	0%	1	25µM*	-1%
Cc1cccc(C(=O)NC(C)c2cccs2)c1I (centres undefined)	.	.	i	.
COc1ccc(OCC2(C)COc3ccc(C(=O)NCC(C)C)cc3N2)cc1 (centres undefined)	-1%[87.6 µM]	-1	25µM*	?
